Laboratory results published in PMC4336329 (PLoS ONE, 2015).
Hit rate of the full screen: of about 310,000 compounds, about 14,000 (4.5%) showed an effect of 50% or more. The effect is printed as a negative number. For the sample, strong results were picked, then their nearest neighbours and some compounds at random.

biological target: human ether-à-go-go-related gene (hERG) potassium channel (human, UniProt Q12809); test: primary screen, population patch clamp on CHO cells stably expressing hERG; higher = less effect of the substance
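Further: peak tail current of the secondary pulse compared with the same well before compound.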

human ether-à-go-go-related gene (hERG) potassium channel, sequence (Q12809 whole entry, looked up): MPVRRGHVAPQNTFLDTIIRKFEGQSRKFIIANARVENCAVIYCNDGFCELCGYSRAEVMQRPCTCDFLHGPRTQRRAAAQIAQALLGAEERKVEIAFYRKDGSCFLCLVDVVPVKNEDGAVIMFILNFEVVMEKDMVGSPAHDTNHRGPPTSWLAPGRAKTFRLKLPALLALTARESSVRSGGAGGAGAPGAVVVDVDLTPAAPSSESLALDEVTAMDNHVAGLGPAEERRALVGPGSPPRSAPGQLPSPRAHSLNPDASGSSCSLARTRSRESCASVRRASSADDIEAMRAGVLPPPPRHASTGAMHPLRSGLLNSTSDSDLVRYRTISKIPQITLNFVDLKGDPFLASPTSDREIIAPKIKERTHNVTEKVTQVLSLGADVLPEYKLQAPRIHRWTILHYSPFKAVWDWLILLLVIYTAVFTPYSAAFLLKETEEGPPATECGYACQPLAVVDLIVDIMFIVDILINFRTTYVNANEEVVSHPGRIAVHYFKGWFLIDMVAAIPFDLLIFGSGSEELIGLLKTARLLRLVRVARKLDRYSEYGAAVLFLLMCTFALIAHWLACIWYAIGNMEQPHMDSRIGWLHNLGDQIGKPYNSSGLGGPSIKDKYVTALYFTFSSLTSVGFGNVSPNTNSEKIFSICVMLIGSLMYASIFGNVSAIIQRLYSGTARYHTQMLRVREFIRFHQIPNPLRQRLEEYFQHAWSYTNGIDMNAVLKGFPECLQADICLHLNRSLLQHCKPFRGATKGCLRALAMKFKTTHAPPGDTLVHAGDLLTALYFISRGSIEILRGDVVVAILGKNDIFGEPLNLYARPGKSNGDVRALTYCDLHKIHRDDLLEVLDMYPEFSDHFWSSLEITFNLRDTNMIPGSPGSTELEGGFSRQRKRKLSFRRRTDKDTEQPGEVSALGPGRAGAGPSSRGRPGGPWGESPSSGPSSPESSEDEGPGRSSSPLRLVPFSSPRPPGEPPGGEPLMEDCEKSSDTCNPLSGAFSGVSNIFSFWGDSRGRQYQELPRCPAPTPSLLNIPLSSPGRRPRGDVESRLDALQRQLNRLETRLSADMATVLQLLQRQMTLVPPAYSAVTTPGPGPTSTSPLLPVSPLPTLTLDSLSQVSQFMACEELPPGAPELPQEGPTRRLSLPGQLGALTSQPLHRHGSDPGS

| SMILES | hERG current change (%, negative = inhibition) at 10uM |
| --- | --- |
| CCN1CCCC1CNC(=O)CSc1cc(=O)n(C)c2cc(Cl)ccc12 (stereo not shown) | -32.7% |
| Cc1ccc(C(c2cc(Cl)c3cccnc3c2O)N2CCN(C)CC2)cc1 (stereo not shown) | -9.97% |
| CSc1nc(=S)n(-c2ccc([N+](=O)[O-])cc2)c(C)c1C(C)=O | -68.3% |
| CCOc1ccccc1N1CC(C(=O)N(Cc2nnc(-c3ccccc3Cl)o2)C2CC2)CC1=O (stereo not shown) | -16.8% |
| COc1cc(C(=O)N2CCC(n3c(C)nc4cc(F)ccc43)CC2)cc(OC)c1OC | -8.07% |
| O=S(=O)(Nc1cccc(F)c1)c1cccc2nsnc12 | 3.21% |
| CC1CC(C)CN(C(=O)c2cc3ccccc3o2)C1 (stereo not shown) | -2.2% |
| CC1=C(C(=O)N(C)C)C(c2ccccc2OC(F)F)NC(=O)N1 (stereo not shown) | 3.49% |
| Cl.Clc1ccccc1CNC1CN2CCC1CC2 (stereo not shown) | -3.27% |
| C=CCN=C1CC(C)(C)CC(=O)/C1=C(\O)CCCN1C(=O)c2ccccc2C1=O | -23.5% |
| O=C(c1ccco1)c1cn[nH]c1-c1ccc(Cl)cc1O | -8.52% |
| O=C(CCc1nc(-c2ccccc2Cl)no1)NCCc1ccccc1 | 7.08% |
| COc1ccc(CN(C)C2CCCCC2)cc1 | -25.1% |
| CC1CC(C)CN(CCCNC(=O)Cn2ncc3c([nH]c4ccccc43)c2=O)C1 (stereo not shown) | -18% |
| O=C(c1ccco1)N1CCN(C(=S)Nc2cccc([N+](=O)[O-])c2)CC1 | -63.3% |
| CCCOc1ccccc1N/C(N)=N/c1nc(C)cc(C)n1 | -85.8% |
| Cc1cc2c(cc1S(=O)(=O)Nc1ccc(OC(F)(F)F)cc1)OCC(=O)N2 | -42.5% |
| O=C(C1CC(=O)N(c2ccc(F)cc2)C1)N1CCCCCC1 (stereo not shown) | -6.27% |
| CCCOC(=O)c1cccc(NC(=O)c2cccnc2)c1 | -39.7% |
| Cc1ccc(CN2CCN(Cc3cn[nH]c3-c3ccccc3)CC2CCO)o1 (stereo not shown) | -12.7% |
| c1ccc(CCCCNCC2COc3ccccc3O2)cc1 (stereo not shown) | -28.5% |
| COc1ccc(/C(O)=C2/C(=O)C(=O)N(CCN(C)C)C2c2ccc(OC)c(OC)c2)c(C)c1 (stereo not shown) | 11% |

| SMILES | hERG current change (%, negative = inhibition) at 10uM |
| --- | --- |
| COc1ccccc1NC(=O)Cn1c(CN2CCCCC2)nc2ccccc2c1=O | -43.7% |
| CCN(CC)CC(=O)Nc1ccc(Cl)cc1C(=O)c1ccccc1 | -21.2% |
| CCOC(=O)C1=C(COC(=O)c2cccc(N(C)C)c2)NC(=O)NC1C (stereo not shown) | 2.49% |
| O=S(=O)(NCC(c1cccnc1)N1CCN(Cc2ccccc2)CC1)c1ccccc1 (stereo not shown) | -68.9% |
| Nc1nc(CN2CCN(Cc3ccccc3)CC2)nc(Nc2ccc3c(c2)OCCO3)n1 | -74.8% |
| COc1cccc(NC(=O)N2CCCC2C(=O)Nc2ccc3c(c2)OCO3)c1 (stereo not shown) | 15.8% |
| CCOc1ccc2ncc(S(=O)(=O)c3ccccc3)c(N3CCC4(CC3)OCCO4)c2c1 | -42.4% |
| O=C(CN1C(=O)CSCC1=O)Nc1ccc2c(c1)OCO2 | 16.2% |
| CCOC(=O)c1cnc(-c2ccccc2)nc1Oc1ccc(OC)cc1 | 14.2% |
| COCCCn1c(=O)/c(=C\c2ccccc2OC(F)F)s/c1=C(/C#N)C(=O)NCCOC | -11.5% |
| O=C(OCc1nnc(-c2ccccc2)o1)C1CC(=O)N(CCc2ccccc2)C1 (stereo not shown) | -31% |
| O=C(Nc1nccs1)c1ccc(S(=O)(=O)N2CCCCC2)cc1 | 3.29% |
| O=C(Nc1cccc(F)c1)C1CCN(C(=O)c2ccc(Br)cc2)CC1 | -65.1% |
| Cc1ncoc1C(=O)N1CCCC(CCC(=O)NCc2ccccc2F)C1 (stereo not shown) | -6.93% |
| Cc1cccc2c(C(=O)Nn3cnnc3)cc(-c3ccccc3Cl)nc12 | 25.8% |
| Cn1c(SCC(=O)Nc2ccc(Cl)cn2)nnc1C1CC1 | -3.25% |
| Cc1oc2c(C)c3oc(=O)c(CCC(=O)NCCCn4ccnc4)c(C)c3cc2c1C | -35.9% |
| COc1ccc(NC(=O)N(CCCN(C)C)Cc2cc3cc(OC)ccc3[nH]c2=O)cc1 | -38.5% |
| COc1cc(OC)cc(C(=O)NCCCCNC(=O)c2cc(OC)cc(OC)c2)c1 | 4.94% |
| COc1ccccc1NC(=O)c1ccc2c(c1)C(=O)N(c1ccccc1OC)C2=O | 5.55% |
| OC(CN1CCN(C(c2ccccc2)c2ccccc2)CC1)c1ccc(Br)cc1 (stereo not shown) | -28.8% |
| O=C(NCC1CC1)Nc1ccc(Cl)cc1 | 17.7% |

| SMILES | hERG current change (%, negative = inhibition) at 10uM |
| --- | --- |
| COc1ccc(-c2cnnc(N/N=C/c3ccc(OC)c(OC)c3)n2)cc1 | -35.7% |
| c1nc(N2CCCC2)c2[nH]cnc2n1 | -3.15% |
| Cc1ccc(-c2ccc(/C=N/NC(=O)CN3CCOCC3)o2)cc1[N+](=O)[O-] | -29.5% |
| COc1cc(C)c(CN2CCC(Cc3ccccc3)CC2)cc1C | -45.3% |
| CS(=O)(=O)N1CCCC(C(=O)NCCN2CCC(Cc3ccccc3)CC2)C1 (stereo not shown) | -28% |
| CCCCn1c(SCc2nc(N)nc(Nc3ccccc3C)n2)nc2ccccc2c1=O | -1.63% |
| O=C(N/N=C/c1cn(-c2ccccc2)nc1-c1cc2ccccc2o1)c1c[nH]c2ccccc12 | 13.2% |
| O=C(CN1CCCCC1)Nc1cccc(Oc2ccccc2)c1 | -50.7% |
| Cc1sc2nc(C3CC3)nc(N3CCN(S(=O)(=O)c4ccc(F)cc4)CC3)c2c1C | -0.18% |
| COc1ccc(CCN2CC(C(=O)N(C)Cc3ccccc3OC)CCC2=O)cc1 (stereo not shown) | -29.4% |
| O=C(NCC1CCN(C(=O)c2ccc([N+](=O)[O-])cc2)CC1)c1ccc([N+](=O)[O-])cc1 | -71.3% |
| CN1CCN(Cc2nc(N)nc(Nc3ccc4c(c3)OCCO4)n2)CC1 | -26.1% |
| COc1ccc(OC)c(/C=C/C(=O)OCC(=O)NCc2cccs2)c1 | 17.8% |
| Cc1oc2c(Cl)c(Cl)c(O)c(CN(C)C)c2c1C(=O)c1ccc(Cl)cc1 | -1.39% |
| COc1ccccc1NC(=O)COc1ccc(Br)cc1CNCCCN1CCOCC1.Cl | -58.6% |
| COc1cccc(/C=C/C(=O)Nc2ccc3[nH]c(=O)[nH]c3c2)c1 | 7.9% |
| CCOC(=O)c1cc2occc2n1CCCN1C(=O)c2ccccc2C1=O | -23.5% |
| COc1cccc(N/C(SCc2cccc([N+](=O)[O-])c2)=C(/C#N)C(N)=O)c1 | -19.9% |
| COc1ccc(OCC(O)CN(C)C(=O)C(C)Oc2ccccc2)cc1 (stereo not shown) | 6.31% |
| O=C(CCC1CCCN(Cc2ccc3c(c2)CCO3)C1)NCc1ccc(F)c(F)c1 (stereo not shown) | -63.7% |
| CC(=O)Nc1ccc(N(C(=O)Cc2c[nH]c3ccccc23)C(C(=O)NC2CCCCC2)c2ccco2)cc1 (stereo not shown) | -13.1% |
| COc1ccc(CCC(C)N2CCC(Oc3ccc(C(=O)N4CCCC4)cc3)CC2)cc1 (stereo not shown) | -65.4% |

| SMILES | hERG current change (%, negative = inhibition) at 10uM |
| --- | --- |
| Cc1c(CCN)ccc2c1[nH]c1ccccc12 | 0.0766% |
| C/C(=N/NC(=O)c1ccncc1)c1ccc2c(c1)OCO2 | 13.8% |
| CCOc1ccccc1NC(=O)COC(=O)CSc1ccc(Cl)cc1 | 21.2% |
| CSc1ncc(CN2CCCC(C(=O)c3sccc3C)C2)cn1 (stereo not shown) | -55.2% |
| COc1ccc(CNC(=O)CN(Cc2ccc(C)cc2)S(=O)(=O)c2ccc(Cl)cc2)cc1 | -50.9% |
| COC(=O)C1=C(c2ccc3ccccc3c2)C[C@@H]2CC[C@H]1N2C(=O)N1CCCCC1 | 2.21% |
| Cc1c(NC(=O)/C=C/c2cn(-c3ccccc3)nc2-c2ccc(F)cc2)c(=O)n(-c2ccccc2)n1C | 7.47% |
| COc1ccc(OCC(=O)N2CCC3(CC2)CC(=O)c2ccccc2O3)cc1 | -88.9% |
| [N-]=[N+]=CC(=O)OC[C@H](N)C(=O)O | 10.8% |
| Cc1cccc(C(=O)N2CCCCCC2)c1 | 2.61% |
| CSc1ccc(CN2CCCC(N3CCN(c4ccccc4)CC3)C2)cc1 (stereo not shown) | -64.2% |
| COCCN(C(=O)CC1C(=O)NCCN1Cc1ccc(-c2ccccc2)cc1)C(C)C (stereo not shown) | 1% |
| CCN(CC)S(=O)(=O)c1ccc(OC)c(NC(=O)c2ccc([N+](=O)[O-])cc2)c1 | -34.9% |
| O=C(c1cc(-c2ccccc2Cl)nc2ccccc12)N1CCC1 | -12.4% |
| Cc1ccc(CN2C(=O)[C@@H]3Cc4c([nH]c5ccccc45)C(C)(C)N3C2=O)cc1 | 7.62% |
| CCC/C(=N\NC(=O)Cc1csc(N2CCOCC2)n1)c1ccccc1 | -13.5% |
| Cc1c(C(=O)OCC(=O)c2ccc3c(c2)OCCO3)oc2ccccc12 | 4.75% |
| COc1cc(CN2CCN(Cc3ccccc3C(F)(F)F)CC2)cc(OC)c1OC.O=C(O)C(=O)O | -8.28% |
| O=C(OCc1cn(-c2ccc(Cl)c(Cl)c2)nn1)c1ccccc1Cl | -5.05% |
